Test results reported in PubChem BioAssay (Tox21).
Inconclusive results are not listed. Where a call stands in place of a potency, no number is given. Calls of active or inactive are those of the source. Calls follow the shape of the dose curve; as a rule, active = well fitted activation curve with a large enough effect in the repeat runs; inconclusive = weak or mixed curves; inactive = no such curve, though single readings can be large or run the other way.

Test: qHTS assay to identify small molecule agonists of the estrogen related receptor (ERR) signaling pathway (AID 1224820)
Details: ERR reporter cell line, luciferase agonist mode; series mostly up to 46.1 µM
Source text: National Center for Advancing Translational Sciences [NCATS]
NIH Chemical Genomics Center [NCGC]
U.S. Environmental Protection Agency [EPA]
National Institutes of Environmental Health Sciences [NIEHS]
National Toxicology Program [NTP]
Estrogen related receptors (ERRs), the first orphan nuclear receptors discovered, play an important role in the control of cellular energy metabolism. ERRs are required for high-energy production in response to the environmental challenges. ERR-alpha was also identified as an adverse marker for breast cancer progression; ERR-alpha-positive tumors have a poor prognosis. To screen and to identify environmental compounds that perturb the ERR signaling pathways could provide valuable information for potential therapeutic or preventive measures in the treatment of metabolic disease. For identifying ERR agonists, ERR cell line (provided by NTP) has been used to screen LOPAC library.
The ERR cells were dispensed at 2,000 cells/5 ul/well in 1536-well white plates using a Multidrop dispenser. After the assay plates were incubated at a 37 C/5% CO2 incubator for 6 hours, 23 nL of compounds dissolved in DMSO, positive and negative controls or DMSO only was transferred to the assay plate by a pin tool. The plates were incubated at 37 C for 18 hours. 4 ul/well of One-Glo reagent was added into the assay plates using a Flying Reagent Dispenser. After 30 min incubation at room temperature, the luminescence intensity in the plates was measured using a ViewLux plate reader.
Potency is read from the fitted curve at half-maximal effect.

Q: For CC(C)(C)c1cc(/C=C(\C#N)C(N)=S)cc(C(C)(C)C)c1O, which Potency is on record?
A: Its Potency is “inactive”.

Q: For Cc1nc(N=Nc2cc(S(=O)(=O)O)c3cc([N+](=O)[O-])cc(S(=O)(=O)O)c3c2)c(COP(=O)(O)O)c(C=O)c1O, which Potency is on record?
A: Its Potency is “inactive”.

Q: With O=C(O)c1cc([N+](=O)[O-])ccc1NCCCc1ccccc1 as the compound, how does the Potency read?
A: Its Potency is “inactive”.

Q: Which Potency does the source give for COc1cc(OC)cc(-c2cc3cnc(N)nc3nc2NC(=O)NC(C)(C)C)c1 here?
A: Its Potency is “inactive”.

Q: Which Potency does the source give for CCCN(CC1CC1)c1nc(C)nc(Nc2c(Cl)cc(Cl)cc2Cl)c1Cl here?
A: Its Potency is “inactive”.

Q: Which Potency does the source give for N[C@H]1CONC1=O here?
A: Its Potency is “inactive”.

Q: With CCC(NC(C)C)C(O)c1ccc(O)c(O)c1 (stereo not given) as the compound, how does the Potency read?
A: The Potency was “inactive”.

Q: For NC(N)=NC(N)=Nc1cccc(Cl)c1, which Potency is on record?
A: Its Potency is “inactive”.

Q: For N=C(N)SCCc1cnc[nH]1, which Potency is on record?
A: The Potency was “inactive”.

Q: For NC1(C(=O)O)CC1, which Potency is on record?
A: The Potency was “inactive”.

Q: Which Potency does the source give for NC(=O)c1ccc2[nH]ccc2c1 here?
A: Its Potency is “inactive”.

Q: Which Potency does the source give for NCC1OC(OC2C(O)[C@@H](OC3C(O)C(N)CC(N)C3OC3OC(CO)C(O)C(O)C3N)O[C@@H]2CO)C(N)C(O)C1O (stereo not given in full) here?
A: The Potency was “inactive”.

Q: Which Potency does the source give for O=C1NC(=O)/C(=C/c2ccc3nccnc3c2)S1 here?
A: The Potency was “inactive”.

Q: For C[C@@H](N)C1CCC(C(=O)Nc2ccncc2)CC1 (stereo not given in full), which Potency is on record?
A: Its Potency is “inactive”.

Q: With CC[N+](CC)(CC)CC(=O)Nc1c(C)cccc1C as the compound, how does the Potency read?
A: Its Potency is “inactive”.

Q: For CCCCCCN(CCCCCC)C(=O)Cc1c(-c2ccc(F)cc2)[nH]c2ccccc12, which Potency is on record?
A: The Potency was “inactive”.

Q: Which Potency does the source give for CCCCCCCCCC(=O)NC(CN1CCOCC1)[C@H](O)c1ccccc1 (stereo not given in full) here?
A: The Potency was “inactive”.

Q: With COc1cc(NS(C)(=O)=O)ccc1Nc1c2ccccc2nc2ccccc12 as the compound, how does the Potency read?
A: The Potency was “inactive”.

Q: For Cc1ccc([N+](=O)[O-])cc1S(=O)(=O)N(C)C, which Potency is on record?
A: Its Potency is “inactive”.

Q: For CCCC(=O)c1cc(O)c(O)cc1O, which Potency is on record?
A: Its Potency is “inactive”.

Q: With CNC(=O)[C@H]1O[C@@H](n2cnc3c(NCc4cccc(I)c4)ncnc32)[C@H](O)C1O (stereo not given in full) as the compound, how does the Potency read?
A: Its Potency is “inactive”.

Q: Which Potency does the source give for NS(=O)(=O)c1cccc2c1c([N+](=O)[O-])cc1nc(O)c(O)nc12 here?
A: Its Potency is “inactive”.

Q: With S=C(S)OC1CC2CC1C1CCCC21 (stereo not given) as the compound, how does the Potency read?
A: Its Potency is “inactive”.

Q: For CCCCCCCC/C=C\CCCCCCCC(=O)NCCc1ccc(O)c(O)c1, which Potency is on record?
A: Its Potency is “inactive”.

Q: Which Potency does the source give for CCCCCCCCCCC(C)(C)C(=O)Nc1c(OC)cc(OC)cc1OC here?
A: Its Potency is “inactive”.

Q: For NCCNS(=O)(=O)c1cccc2c(Cl)cccc12, which Potency is on record?
A: The Potency was “inactive”.

Q: For COc1cccc(OC)c1OCCNCC1COc2ccccc2O1 (stereo not given), which Potency is on record?
A: The Potency was “inactive”.

Q: Which Potency does the source give for CC(=O)/C(C)=N/O here?
A: Its Potency is “inactive”.

Q: With NCC(O)C1CCCCCCC1 (stereo not given) as the compound, how does the Potency read?
A: Its Potency is “inactive”.

Q: Which Potency does the source give for CC[n+]1c(/C=C/C=C2/N(C)c3ccccc3C2(C)C)sc2ccccc21 here?
A: The Potency was “inactive”.

Q: For CN1CCc2cc(NC(=O)Nc3cccnc3)ccc21, which Potency is on record?
A: The Potency was 9.08 µM (active).

Q: For CC(=O)NNC(=O)N1Cc2ccccc2Oc2ccc(Cl)cc21, which Potency is on record?
A: Its Potency is “inactive”.

Q: With N[C@H](C(=O)O)c1cc(O)cc(O)c1 as the compound, how does the Potency read?
A: The Potency was “inactive”.

Q: With COc1cccc(OC)c1OCCNCC1CSc2ccccc2O1 (stereo not given) as the compound, how does the Potency read?
A: The Potency was “inactive”.

Q: With Cc1cccc(-c2[nH]c(C(C)(C)C)nc2-c2ccc3nccnc3c2)n1 as the compound, how does the Potency read?
A: The Potency was “inactive”.

Q: For CN(C)CCCc1cc(C(=O)Nc2ccc(-c3ccncc3)cc2)ccc1O, which Potency is on record?
A: Its Potency is “inactive”.

Q: With CCCCCC(O)CCCC(=O)O (stereo not given) as the compound, how does the Potency read?
A: The Potency was “inactive”.

Q: For CC(C)(C)c1onc(OCP(=O)(O)O)c1CC(N)C(=O)O (stereo not given), which Potency is on record?
A: The Potency was “inactive”.

Q: Which Potency does the source give for CCC1(O)CC2CN(CCc3c([nH]c4ccccc34)[C@@](C(=O)OC)(c3cc4c(cc3OC)N(C)C3[C@]45CCN4CC=C[C@@](CC)([C@@H](OC(C)=O)[C@]3(O)C(=O)OC)[C@H]45)C2)C1 (stereo not given in full) here?
A: The Potency was “inactive”.

Q: Which Potency does the source give for Brc1c(Br)c(Br)c2n[nH]nc2c1Br here?
A: The Potency was “inactive”.
